Compound activity: PubChem BioAssay, National Center for Advancing Translational Sciences (NCATS)
TRHR enhancer-1 – allosterically enhances the human TRH receptor | 360,000 tested, 0.66% active | AID 493056 | P34981 | TRHR cells, fluo-8 calcium fluorescence, EC20 TRH enhancement | enhancement, % at 2 µM; in the data active = enhancement above about 30%
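TRHR-expressing cells loaded with fluo-8 calcium dye were read kinetically (ex 480/em 530) during compound addition, then stimulated with an EC20 of TRH (10 nM final). Enhancement of the Gq-mediated intracellular calcium response was scored.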
D1 antag – antagonists of human D1 dopamine receptor; activity change, negative = inhibition, % at 10 µM; P21728; AID 504652; HEK293 TREx D1 cells, calcium flux, dopamine EC80; stronger effect = lower value; 360,000 tested, 3.2% active; in the data active = activity change below about -30%
Target sequence (P21728 whole entry, looked up): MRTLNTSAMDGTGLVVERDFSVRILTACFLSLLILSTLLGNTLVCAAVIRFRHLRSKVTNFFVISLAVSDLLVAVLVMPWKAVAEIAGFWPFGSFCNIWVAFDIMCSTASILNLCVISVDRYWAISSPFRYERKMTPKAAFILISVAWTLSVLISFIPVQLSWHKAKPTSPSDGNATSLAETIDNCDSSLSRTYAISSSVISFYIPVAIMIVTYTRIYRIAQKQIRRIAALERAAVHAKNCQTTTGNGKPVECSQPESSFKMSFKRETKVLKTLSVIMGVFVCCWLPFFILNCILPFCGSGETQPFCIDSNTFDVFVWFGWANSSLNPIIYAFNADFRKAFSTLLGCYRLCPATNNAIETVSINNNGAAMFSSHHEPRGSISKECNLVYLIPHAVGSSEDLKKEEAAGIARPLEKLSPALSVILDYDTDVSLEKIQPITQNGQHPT
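After overnight tetracycline induction at 30 C, force-coupled D1 HEK293 cells took up a no-wash calcium dye at room temperature. Compounds were added and monitored 180 s, and the response to EC80 dopamine was then recorded.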
D1 agonist – activates the human D1 dopamine receptor. activation, % at 2 µM. HEK293 T-REx D1 cells, calcium flux, agonist mode. P21728. 360,000 tested, 1% active
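Agonism was scored from calcium flux recorded over 180 s (1 read/s) after pintool compound addition, following a 10-cycle baseline. Cells were inducible force-coupled HEK293 TREx D1, plated overnight at 30 C and loaded with no-wash calcium dye.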
D1 PAM – human D1 dopamine receptor positive modulation. P21728. HEK293 TREx D1 cells, calcium flux, dopamine EC20 potentiation. potentiation, % at 10 µM. 360,000 tested, 0.036% active; in the data active = potentiation above about 30%
TRHR agonist-1 – activates the human TRH receptor; P34981; TRHR cells, calcium flux fluo-8, FDSS agonist mode; activation, % at 2 µM; 360,000 tested, 0.18% active; AID 493084
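TRHR-expressing cells, plated overnight in medium with 10% serum, were loaded with fluo-8 calcium dye at room temperature. After a 10 s baseline, library compound was pin-added and calcium release was recorded kinetically (ex 480/em 530) as agonist response.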
TRHR enhancer-2 – confirmation of human TRH receptor allosteric enhancers; shares compounds with TRHR enhancer-1; TRH receptor cell assay, enhancer confirmation qHTS; activity change, negative = inhibition, % at 46.1 µM; 970 tested, under 10 active; active = well fitted curve in the direction sought with a large enough effect; inconclusive = small, poorly fitted or top-dose-only effect, or another doubt; inactive = no such curve, though single readings can be large; an effect the other way counts as inactive or inconclusive;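 also: compound effect scored on response to added TRH at EC20 of 10 nM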
TRHR agonist-2 – confirmation of human TRH receptor agonists; 970 tested, 8% active; Potency, µM (doses to about 46.1 µM), hits mostly activators; AID 493078; shares compounds with TRHR enhancer-1; TRHR-expressing cells, agonist activation read-out; active = well fitted curve in the direction sought with a large enough effect; inconclusive = small, poorly fitted or top-dose-only effect, or another doubt; inactive = no such curve, though single readings can be large; an effect the other way counts as inactive or inconclusive; also: nearly all actives have a fitted effect of over 75% in size
Each line names hits and unclear results; the compound was inactive in the other large screens (follow-up assays come after a bar, where shown). An excerpt weighted towards active compounds, which were near 4.7% of everything screened. Rule as the data show it, unless noted: active = activation above about 30%; inactive = the rest.

CNC(=O)CSc1nnc(-c2ccco2)n1-c1ccc(C)cc1	none
CCSc1ccccc1C(=O)N1CCN(c2ccccc2F)CC1	TRHR enhancer-1 42 | TRHR enhancer-2 inactive | TRHR agonist-2 inactive
CCOc1ccc(N(Cc2nnc3n2CCCCC3)C(=O)Nc2cccc(C)c2)cc1	TRHR enhancer-1 57.8 | TRHR enhancer-2 inactive | TRHR agonist-2 inactive
CC(C)Cc1ccc(S(=O)(=O)Nc2cccnc2)cc1	TRHR enhancer-1 58 | TRHR enhancer-2 inactive | TRHR agonist-2 inactive
CC1C(=O)CC(c2ccccc2)NC1c1ccccc1 (stereo not given)	TRHR enhancer-1 45 | TRHR enhancer-2 inactive | TRHR agonist-2 inactive
CN(C)c1ccc(C(C(=O)NCC2CCCO2)N(C(=O)c2snc(C(N)=O)c2N)c2ccc3c(c2)OCO3)cc1 (stereo not given)	TRHR enhancer-1 53.5 | TRHR enhancer-2 inactive | TRHR agonist-2 inactive
Cc1ccc(Cl)cc1N1CCN(C(=O)C2CCN(Cc3nc(-c4ccc(Cl)cc4)oc3C)CC2)CC1	none
Cc1ccc(Cn2ccc(C3CC3)n2)cc1	TRHR enhancer-1 51 | TRHR enhancer-2 inactive | TRHR agonist-2 inactive
CC(=O)Nc1ccc(S(=O)(=O)NCCC(=O)OCC(=O)N2CCN(C(=O)c3ccco3)CC2)cc1	TRHR enhancer-1 46 | TRHR enhancer-2 inactive | TRHR agonist-2 inactive
Cc1ccccc1Nc1c(-c2ccc(N3CCOCC3)cc2)nc2ccc(Br)cn12	none
Cn1cccc1/C=C1\CCC/C(=C\c2cccn2C)C1=O	D1 antag -32, D1 agonist 139, TRHR agonist-1 53 | TRHR enhancer-2 inactive | TRHR agonist-2 18µM
COc1cccc(NC(=O)CN(c2ccc(C)cc2)S(=O)(=O)c2c(C)nn(C)c2C)c1	TRHR agonist-1 33 | TRHR enhancer-2 inactive | TRHR agonist-2 inactive
NC(=S)N=Nc1c(O)[nH]c2ccccc12	none
O=C(Cc1ccc(Cl)cc1)NNC(=O)c1ccco1	none
COc1cccc(Cc2nc3ccccc3nc2SCC(=O)Nc2ccccc2F)c1	none
Cc1nc(N2CCOCC2)nc(OC(C)C)c1[N+](=O)[O-]	TRHR enhancer-1 58 | TRHR enhancer-2 inactive | TRHR agonist-2 inactive
O=C(CSc1n[nH]c(=O)n1C1CC1)Nc1ccccc1	none
CCOc1cc(/C=C(/C#N)C(=O)Nc2ccc(O)cc2)cc(Br)c1O	D1 agonist 47.6, TRHR agonist-1 40.5 | TRHR enhancer-2 inactive | TRHR agonist-2 20.6µM
CCN(CC)C(=O)COc1ccc(/C(C)=N/NC(=O)c2ccccc2Br)cc1	none
Cc1ccccc1Nc1nc(N)nc(COC(=O)CC2CC3CCC2C3)n1 (stereo not given)	TRHR enhancer-1 51 | TRHR enhancer-2 inactive | TRHR agonist-2 inactive
C=CCOc1ccc(C2C(C(=O)c3ccco3)=C(O)C(=O)N2c2nnc(C)s2)cc1 (stereo not given)	D1 agonist 56.7, TRHR agonist-1 40.2 | TRHR enhancer-2 inactive | TRHR agonist-2 inactive
CCOC(=O)Cn1c(=O)c(F)cn(Cc2ccc(OC)c([N+](=O)[O-])c2)c1=O	TRHR enhancer-1 66.6 | TRHR enhancer-2 inactive | TRHR agonist-2 inactive
O=C1NC(=Nc2ccccc2Cl)SC1(CO)CO	none
Cc1cccc(N(C(=O)c2snc(C(N)=O)c2N)C(C(=O)NC2CCCC2)c2ccncc2)c1 (stereo not given)	TRHR enhancer-1 42.4 | TRHR enhancer-2 inactive | TRHR agonist-2 inactive
CC(C)CC(=O)c1c[nH]c(C(=O)NCc2cccs2)c1	TRHR enhancer-1 44 (no result: D1 antag) | TRHR enhancer-2 inactive | TRHR agonist-2 inactive
CCn1c(=O)c2cc(C(=O)Nc3cc(C)c(Cl)cc3OC)sc2c2ccccc21	none
CCn1c2ccccc2c2cc(CNCCCN3CCOCC3)ccc21	TRHR enhancer-1 43 | TRHR enhancer-2 inactive | TRHR agonist-2 inactive
COC(=O)CN(c1nc(C)cc(OC)n1)S(=O)(=O)c1ccccc1	TRHR enhancer-1 68 | TRHR enhancer-2 inactive | TRHR agonist-2 inactive
COc1ccccc1/C=N/OCc1cc(C(C)=O)ccc1OC	TRHR enhancer-1 56 | TRHR enhancer-2 inactive | TRHR agonist-2 inactive
COc1cccc(NC(=O)CCN2CCOCC2)c1	TRHR enhancer-1 62 | TRHR enhancer-2 inactive | TRHR agonist-2 inactive
CCCC(=O)Nc1ccc(C(=O)NCc2ccccc2Cl)cc1	none
COc1ccccc1NCc1nnc(-c2ccccc2)o1	none
COc1ccc(-c2nc3c4ccccc4n(CC(=O)N4CCN(c5ccc(F)cc5)CC4)c(=O)n3n2)cc1	none (no result: D1 antag)
COc1ccc(-c2nn(-c3ccccc3)cc2C(=O)N(C)CC(=O)Nc2cccc(F)c2)cc1	none
O=C(Cc1ccccc1)N1CCN(c2ccccc2F)CC1	TRHR enhancer-1 48 | TRHR enhancer-2 inactive | TRHR agonist-2 inactive
COc1cccc(N2CCN(C(=O)CCc3c(C)nc4c(c3C)c(=O)n(C)c(=O)n4C)CC2)c1	none
COc1ccc(OCc2nc3ccccc3[nH]2)cc1	none
COc1ccc2c(c1)cc(C(=O)N/N=C/c1c(O)c(C(=O)O)cc3ccccc13)n2C	TRHR agonist-1 33.4 | TRHR enhancer-2 inconclusive | TRHR agonist-2 18.4µM
O=C(Nc1ccnn1C1CCN(Cc2ccccc2OCCO)CC1)c1cccc(F)c1	none
COc1cc(OC)cc(-c2c(-c3cccs3)c3cc(-c4ccc(OC)c(OC)c4)ccc3n2C)c1	none (no result: D1 antag)
COc1ccc(OC)c(CCNC(=O)CCn2c(=O)c3cccn3c3cccnc32)c1	none
Cc1ccc(-n2ncc3c(Nc4ccc5c(c4)OCCO5)ncnc32)cc1C	none
COCCCNC(=O)c1ccc2nc(CCc3ccccc3)oc2c1	none
O=C(c1ccc(CSc2nc3ccncc3n2Cc2ccccc2F)cc1)N1CCCCC1	TRHR enhancer-1 58 | TRHR enhancer-2 inactive | TRHR agonist-2 inactive
O=C(O)c1cc2nc3c(c(C(F)(F)F)n2n1)CCCC3	none
CCC(=O)Nc1cnc(NC(=O)c2cccc(F)c2)cc1C	none
O=C(NCCS(=O)(=O)NCCc1ccccc1)c1ccc2c(c1)OCO2	none
CCOC(=O)c1c(C)[nH]c(C)c1S(=O)(=O)NCC1CCN(Cc2ccccc2F)CC1	none
O=C(Nc1ccccc1Br)c1cc[n+]([O-])cc1	none
C=CCN(CC=C)C(=O)COn1nnc2ccc(S(=O)(=O)N3CCOCC3)cc21	none
CCN1CCN(C(=O)NC2CC(=O)N(c3ccc(OC)cc3)C2)CC1 (stereo not given)	none
O=C(CCCCl)Oc1ccc2cc(-c3ccc4ccccc4n3)c(=O)oc2c1	D1 agonist 51, TRHR agonist-1 32 | TRHR enhancer-2 inactive | TRHR agonist-2 inconclusive
CN(C)C(=O)c1ccc(NS(=O)(=O)c2ccc3c(c2)OCCO3)cc1	TRHR enhancer-1 66 | TRHR enhancer-2 inactive | TRHR agonist-2 inactive
CCOC(=O)c1c(C)n(-c2ccccc2)c2ccc(O)cc12	TRHR enhancer-1 46, D1 antag -70 | TRHR enhancer-2 inactive | TRHR agonist-2 inactive
CN(C)C(=C(C#N)C#N)N1CCN(c2ccc(Cl)cc2)CC1	none
COc1cc(OC)c(OC)cc1CCC(C)NC(=O)Cc1ccccc1 (stereo not given)	none
